# This is a sample that favours compounds with a hit; in the whole collection about 17% have one here.
# ATXN2 expr inh: inhibitors of ATXN2 expression; Potency, µM (series often up to 57 µM), without a hit: at the top dose activity change, negative = inhibition, most hits filed as inhibitors; HEK-293 ATXN2-luciferase reporter, luminescence, 24 h; 0.72% of 360,000 active; note: % is set by controls: 0 for no effect and ±100 for the full control effect; nearly all actives have a fitted effect of over 55% in size
#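 qHTS (up to 57 uM final) was run with 24 h compound exposure of reporter cells at 37 °C. Each well was multiplexed: SteadyGlo luminescence measured ATXN2-luciferase expression after a fluorogenic Gly-Phe-AFC viability readout (25 uM final).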
# TGFb SMAD3 inh: blocks TGF-b signaling | Potency, µM (doses to about 46.1 µM), without a hit: at the highest dose activity, negative = inhibition, usual class: inhibitors | 1.2% of 410,000 active | AID 588855 | HepG2 CAGA-GFP TGF-b/SMAD3 reporter, GFP fluorescence, 18 h; TGF-beta stimulated, 500 pg/mL final; note: % is set by controls: 0 for no effect and ±100 for the full control effect; nearly all actives have a fitted effect of over 65% in size
#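 TGF-beta reporter screen: HEPG2 CAGA-GFP, 1% FBS, 500 pg/mL TGF-beta final, 18 h; per-cell GFP summed per well; curves fitted and categorized by class.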
# S2 tox: viability counter-screen for ATXN expression inhibitors. S2 cells (HEK-293 line with an ATXN2-luciferase reporter) viability, CellTiter-Fluor protease fluorescence, 24 h. Potency, µM (doses to about 56.7 µM), usual class: cytotoxic. 0.49% of 400,000 active. AID 651635; note: nearly all actives have a fitted effect of over 40% in size
# DT40 TDP1 no CPT: qHTS for Inhibitors of human tyrosyl-DNA phosphodiesterase 1 (TDP1): qHTS in cells in absence of CPT; DT40 Tdp1-/- hTDP1 cells, no CPT, ATP luminescence, 48 h; Potency, µM (titrated, usually from 46.2 µM), without a hit: top-dose activity change, negative = growth inhibition, usual class: inhibitors; 15% of 420,000 active; AID 686978, 2013; note: % is set by controls: 0 for no effect and ±100 for the full control effect; nearly all actives have a fitted effect of over 55% in size
#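 Chicken DT40 Tdp1-/- cells stably complemented with human TDP1 were seeded at 400 cells/well with DMSO in place of 20 nM camptothecin. After compound pinning, cells grew at least 48 hr at 37 °C; viability read by CellTiter-Glo luminescence.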
# TDP1 cell CPT: growth inhibition of DT40 Tdp1-/-;hTDP1 cells with camptothecin (screen for TDP1 inhibitors); Potency, µM (highest dose often 46.2 µM), without a hit: at the top dose activity change, negative = growth inhibition, hits mostly inhibitors; chicken DT40 Tdp1-/-;hTDP1 cells + 20 nM CPT, ATP luminescence, 48 h; 12% of 420,000 active; note: % is set by controls: 0 for no effect and ±100 for the full control effect; nearly all actives have a fitted effect of over 55% in size
#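 Chicken DT40 Tdp1-/- cells complemented with human TDP1, 400 cells/well, exposed to compounds plus 20 nM camptothecin for at least 48 h at 37 C; viability read as ATP content by CellTiter-Glo luminescence.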
# HepG2 viability: HepG2 cytotoxicity, counter-screen for TGF-b inhibitors; HepG2 CAGA-GFP viability, ATP luminescence, 18 h; Potency, µM (series often up to 46.1 µM), for the others: at the top dose activity change, negative = cytotoxicity, actives largely listed as cytotoxic; 0.76% of 410,000 active; AID 588856
#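 HepG2 CAGA-GFP cells (1000/well, DMEM with 1% FBS) received compound, then TGF-beta at 500 pg/mL final, and were incubated 18 hours at 37 degrees C. Viability was read by CellTiter-Glo luminescence. Media-only wells were set as complete cell-killing and DMSO as no toxicity.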
# Numbers without * were called inactive; i = inactive; ? = inconclusive; · = no result given; ! = not confirmed by another sample. Calls come from the whole dose curve; as a rule, active = well fitted curve in the direction sought with a large enough effect; inconclusive = small, poorly fitted or top-dose-only effect, or another doubt; inactive = no such curve, though single readings can be large; an effect the other way counts as inactive or inconclusive. Potency is the fitted concentration of half-maximal effect.
SMILES,ATXN2 expr inh,TGFb SMAD3 inh,S2 tox,DT40 TDP1 no CPT,TDP1 cell CPT,HepG2 viability
CCCSc1nc(-c2ccc(OC)cc2)cc(-c2ccccc2OC)c1C#N,15%,?,i,18µM*,?,-30%
O=C(NCC(c1cccs1)S(=O)(=O)c1cccs1)c1c(F)cccc1F (stereo unspecified),1%,12%,i,?,?,0%
CCN(C(=O)COC(=O)c1cccc2ccccc12)c1c(N)n(Cc2ccccc2)c(=O)[nH]c1=O,-10%,-17%,i,0%,-20%,-9%
O=C(NNC(=O)c1ccccc1O)c1ccc(Br)cc1,-7%,0%,i,?,?,-29%
Cn1cccc1C(=O)N1CCC2(CC1)CCN(c1ccc(-c3ccccc3)cc1)CC2,·,·,·,8.2µM*,9.2µM*,·
CN(C(=O)C(C)(C)C)c1ccc(OCC(=O)N2CCc3ccccc3C2)cc1,-27%,-4%,i,16µM*,?,-8%
CCOC(=O)N/N=C(/C)c1cccc(-n2cnnn2)c1,-11%,20%,i,-16%,-3%,8%
O=[N+]([O-])c1ccc2c(c1Nc1ccccc1)=NC1(CCCCC1)N=2,1%,-10%,i,?,?,-62%
N#C/C(=C\c1ccc(O)c(Br)c1)C(=O)NCc1ccccc1,3%,-2%,i,-18%,-19%,-12%
COCCCn1c(=O)c2sccc2n(Cc2cccc(C)c2)c1=O,·,6%,i,?,?,1%
COc1cc2c(C(=O)N3CCN(c4cccc(Cl)c4)CC3)cn(CC(C)C)c(=O)c2cc1OC,-23%,?,i,?,23µM*,-26%
COCCn1c(=N)c(S(=O)(=O)c2ccc(Br)cc2)cc2c(=O)n3ccccc3nc21,·,-1%,i,21µM*,?,2%
COc1ccc(N2CCN(C(CNS(=O)(=O)c3c(C)cc(C)cc3C)c3ccco3)CC2)cc1 (stereo unspecified),·,-18%,·,26µM*,?,-15%
CC(=O)Nc1cc(NC(C)=O)ncn1,4%,-1%,i,-8%,9%,-21%
CCC1CN(C(=O)N2CCC(C(=O)NCc3cccs3)CC2)c2cc(C)ccc2O1 (stereo unspecified),·,-15%,·,23µM*,18µM*,-22%
OC(CNCc1ccc(F)cc1)(c1ccccc1)c1ccc(F)cc1 (stereo unspecified),-18%,0%,?,?,?,-37%
CC(Oc1cccc(Cl)c1)C(=O)Nc1cc(Cl)ccc1N1CCOCC1 (stereo unspecified),-28%,-28%,i,?,21µM*,-22%
Cc1ccc(-n2nc3c(N4CCC(C(=O)NCCc5ccccc5C)CC4)nnc(C)c3c2C)cc1,?,4.5µM*!,?,5.8µM*,16µM*,4%
COCCN(Cc1ccccc1)C(=O)C1CCN(C(=O)Nc2ccccc2)CC1,5%,-1%,i,-1%,4%,-3%
O=C(NCc1ccccc1)C1Cc2c(-c3ccc4c(c3)OCO4)ccnc2O1 (stereo unspecified),0%,-19%,?,0.73µM*,0.58µM*,-2%
Cc1ccccc1CN1CCc2nnc(C(C)NC(=O)C3CCN(C)CC3)n2CC1 (stereo unspecified),·,·,i,2%,-2%,·
